Source: PubChem BioAssay (NMMLSC)
Only some compounds are listed: those with a hit (about 3.5% of all), similar ones and a draw of the others.
Anthrax LF prot – inhibitors of Bacillus anthracis lethal factor protease | multiplex microsphere protease cleavage assay, LF | inhibition, % at 10 µM | hit rate 0.12% among 360,000 | AID 588501; further: plate controls were buffer without enzyme for full effect and enzyme alone for no effect
BoNT-A LC inh2 – inhibitors of Botulinum neurotoxin A light chain protease | hit rate 0.17% among 360,000 | multiplex microsphere protease substrate cleavage, flow cytometry | inhibition, % at 10 µM; further: plate controls were buffer without enzyme for full effect and enzyme alone for no effect
Autofluor counter – counter-screen for toxin protease inhibitors: compound fluorescence; compound autofluorescence counterscreen, microsphere flow cytometry; active compounds read high; fluorescence intensity (no concentration beside the values); hit rate 3.1% among 360,000; in the data active means fluorescence intensity above about 16000; inconclusive means no clear call, values can overlap the other calls
BoNT-F LC inh – inhibitors of Botulinum neurotoxin F light chain protease; Multiplex microsphere protease cleavage assay, flow cytometry; inhibition, % at 10 µM; hit rate 0.22% among 360,000; AID 588497; in the data active means inhibition above about 35%, passing the limit was not always enough; inconclusive means no clear call, values can overlap the other calls; further: plate controls were buffer without enzyme for full effect and enzyme alone for no effect
Starred values were filed as active, the others as inactive. Unless noted, no stated cut-off is given here; in the data, active means inhibition above about 30%; inconclusive means no clear call, values can overlap the other calls; inactive means below that.

Screening CC(COC(=O)c1ccccc1)(COC(=O)c1ccccc1)/[N+]([O-])=C/c1ccccc1 returned Anthrax LF prot 2, BoNT-A LC inh2 0, Autofluor counter 2282 and BoNT-F LC inh 2.
COC(=O)CNC(=O)c1cccc(-c2ccc(OC)cc2)c1 was read as Anthrax LF prot 0, BoNT-A LC inh2 0, Autofluor counter 2181 and BoNT-F LC inh -4.
Cc1nc(NC(=S)NC(=O)c2cccs2)sc1C(=O)N(C)C was read as Anthrax LF prot 0, BoNT-A LC inh2 -2, Autofluor counter 22794* and BoNT-F LC inh -1.
Screening CC(C)(C)NC(=O)c1ccnc(C(C)(C)C)c1 returned Anthrax LF prot -19, BoNT-A LC inh2 18, Autofluor counter 17617* and BoNT-F LC inh 20.
For CCN1C/C(=C/c2ccc(N3CCOCC3)cc2)C(=O)/C(=C/c2ccc(N3CCOCC3)cc2)C1 the results were Anthrax LF prot 22, BoNT-A LC inh2 37*, Autofluor counter 4303 and BoNT-F LC inh -8.
CCSc1nc2ccccc2n1CCOc1ccccc1 was read as Anthrax LF prot 6, BoNT-A LC inh2 2, Autofluor counter 3158 and BoNT-F LC inh inconclusive.
Cc1nn(CCc2n[nH]c(=S)n2C)c(C)c1Br was read as Anthrax LF prot -3, BoNT-A LC inh2 3, Autofluor counter 15320 and BoNT-F LC inh 8.
Screening O=C(Nc1ccccc1OC(F)F)c1ccccc1 returned Anthrax LF prot 1, BoNT-A LC inh2 0, Autofluor counter 8328 and BoNT-F LC inh 0.
For CC(=O)c1cccc(NC(=O)CN(c2ccccc2F)S(C)(=O)=O)c1 the results were Anthrax LF prot 0, BoNT-A LC inh2 1, Autofluor counter 22974* and BoNT-F LC inh 2.
For O=C(NC1CCCCC1)c1ccc(-n2cnnn2)cc1 the results were Anthrax LF prot 0, BoNT-A LC inh2 -2, Autofluor counter inconclusive and BoNT-F LC inh -9.
`Cc1ccc(CNC(=O)C2(C)CCN2C(=O)Cc2ccc(C(C)(C)C)cc2)cc1` (centres undefined) gave Anthrax LF prot 0, BoNT-A LC inh2 0, Autofluor counter 2874 and BoNT-F LC inh 2.
CCn1c(Cc2ccccc2)nnc1SCC(=O)Nc1ccc2c(c1)OCCO2 was read as Anthrax LF prot -16, BoNT-A LC inh2 inconclusive, Autofluor counter 17692* and BoNT-F LC inh 19.
Screening Oc1ccc(Cl)cc1C1=NCCNC(C(F)(F)C(F)F)=C1 returned Anthrax LF prot -2, BoNT-A LC inh2 0, Autofluor counter 22480* and BoNT-F LC inh 1.
Screening CCc1ccc(OCC(=O)NNC(=O)CSc2nnc(-c3ccc(C)cc3)n2C)cc1 returned Anthrax LF prot 0, BoNT-A LC inh2 1, Autofluor counter 2501 and BoNT-F LC inh 0.
For CC(C(=O)NC1=NCCS1)N1C(=O)C2CC=CCC2C1=O (centres undefined) the results were Anthrax LF prot -2, BoNT-A LC inh2 0, Autofluor counter 4583 and BoNT-F LC inh -12.
For O=C(CN(Cc1cccs1)C(=O)CNS(=O)(=O)c1ccccc1)NCc1ccco1 the results were Anthrax LF prot 2, BoNT-A LC inh2 1, Autofluor counter 2589 and BoNT-F LC inh 7.
For CCOc1cc(S(=O)(=O)NCc2ccc(OC)cc2)c(OCC)cc1-n1cnnn1 the results were Anthrax LF prot -4, BoNT-A LC inh2 inconclusive, Autofluor counter 23322* and BoNT-F LC inh 0.
Screening CCCC(=O)N1CCC1(C)C(=O)NS(=O)(=O)c1cccs1 (centres undefined) returned Anthrax LF prot -31, BoNT-A LC inh2 0, Autofluor counter 3098 and BoNT-F LC inh -76.
CN(C)c1ccc(P(=O)(OCc2ccccc2)C(O)c2cccnc2)cc1 (centres undefined) was read as Anthrax LF prot 0, BoNT-A LC inh2 0, Autofluor counter 20409* and BoNT-F LC inh 1.
For COC(=O)c1ccccc1S(=O)(=O)N(CCCO)Cc1cc2c(C)ccc(C)c2[nH]c1=O the results were Anthrax LF prot -6, BoNT-A LC inh2 -1, Autofluor counter 22748* and BoNT-F LC inh 2.
`COC(=O)/C=C1\NC(=O)C(C)S1` (centres undefined) gave Anthrax LF prot -3, BoNT-A LC inh2 0, Autofluor counter 4258 and BoNT-F LC inh -5.
`CCC(NC(=O)OC(C)(C)C)C(=O)Oc1cc(C)cc2oc(=O)c3c(c12)CCC3` (centres undefined) gave Anthrax LF prot 0, BoNT-A LC inh2 -1, Autofluor counter 20994* and BoNT-F LC inh -2.
`Nc1c(S(=O)(=O)c2ccccc2)c2nc3ccccc3nc2n1/N=C/c1ccco1` gave Anthrax LF prot 0, BoNT-A LC inh2 inconclusive, Autofluor counter 19798* and BoNT-F LC inh -1.
Screening COc1ccccc1CNC(=O)CCN1C(=O)COc2ccc(C)cc21 returned Anthrax LF prot 0, BoNT-A LC inh2 inconclusive, Autofluor counter 21217* and BoNT-F LC inh 5.
